Screening results deposited in PubChem by National Center for Advancing Translational Sciences (NCATS).
The list is not random: actives were taken first. Their share in the collection is about 19%.
TGFb SMAD3 inh: inhibitors of TGF-b signaling; HepG2 CAGA-GFP TGF-b/SMAD3 reporter, GFP fluorescence, 18 h; TGF-beta stimulated, 500 pg/mL final; Potency, µM (highest dose often 46.1 µM), for the others: top-dose activity, negative = inhibition, usual class: inhibitors; 1.2% of 410,000 active; AID 588855; also: potency is read from the fitted curve at half-maximal effect; % is scaled to controls: 0 for no effect and ±100 for the full control effect; nearly all actives have a fitted effect of over 65% in size
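Read-out: total well GFP (ex488/em500-530) summed from mean per-cell fluorescence. Cells: HEPG2 CAGA-GFP, 1% FBS DMEM, 18 h at 37 degrees C with 500 pg/mL final TGF-beta. Unstimulated wells served as the full-inhibition control; stimulated DMSO wells = 0%.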
TDP1 block: blocks human tyrosyl-DNA phosphodiesterase 1. Potency, µM (titrated, usually from 130 µM), without a hit: top-dose activity change, negative = inhibition, usual class: inhibitors. recombinant TDP1, AlphaScreen DNA substrate cleavage. Q9NUW8. AID 485290. 0.28% of 350,000 active; also: potency is read from the fitted curve at half-maximal effect; % is scaled to controls: 0 for no effect and ±100 for the full control effect; nearly all actives have a fitted effect of over 40% in size
Target sequence (Q9NUW8 whole entry, looked up): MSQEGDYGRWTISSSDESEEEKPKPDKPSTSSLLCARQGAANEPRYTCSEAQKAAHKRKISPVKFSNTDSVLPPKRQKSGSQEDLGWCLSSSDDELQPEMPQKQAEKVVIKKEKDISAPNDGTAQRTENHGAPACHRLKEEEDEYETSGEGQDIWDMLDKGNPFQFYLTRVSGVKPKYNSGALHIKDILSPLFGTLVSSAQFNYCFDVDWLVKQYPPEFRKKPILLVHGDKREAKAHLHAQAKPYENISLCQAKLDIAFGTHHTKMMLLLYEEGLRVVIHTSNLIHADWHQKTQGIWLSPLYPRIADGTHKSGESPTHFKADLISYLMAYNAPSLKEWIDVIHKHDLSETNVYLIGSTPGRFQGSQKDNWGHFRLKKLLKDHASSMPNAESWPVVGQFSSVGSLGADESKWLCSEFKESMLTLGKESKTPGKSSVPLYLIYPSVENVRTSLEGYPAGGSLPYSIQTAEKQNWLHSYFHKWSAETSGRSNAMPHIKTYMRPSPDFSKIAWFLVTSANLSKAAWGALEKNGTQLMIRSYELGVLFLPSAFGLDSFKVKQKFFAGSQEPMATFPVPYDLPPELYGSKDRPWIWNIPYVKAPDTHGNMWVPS
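Steps: enzyme plus compound, 15 min RT; add biotin/phosphotyrosine-FITC oligonucleotide (15 nM final), react 5 min; add donor/acceptor beads (10 ug/ml final), 10 min; read AlphaScreen. Tdp1 at 1 nM final.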
IL-1B inflam inh: blocks inflammasome-driven IL-1 beta release. THP-1 LPS/ATP IL-1B secretion, AlphaLISA, 16 h; stronger effect = lower value. activity change, % at 57.5 µM. 4.7% of 360,000 active. AID 743279; in the data active = activity change below about -50%; inconclusive = mostly about -30% to -49%; also: % is scaled to controls: 0 for no effect and ±100 for the full control effect
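Secreted IL-1B measured by AlphaLISA bead assay after 16 h compound exposure of THP-1 cells; compounds (final up to 57.5 uM) added 1 h before LPS (250 ng/mL) and ATP (1.25 mM) stimulation; lower signal means less secretion.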
DT40 TDP1 no CPT: qHTS for Inhibitors of human tyrosyl-DNA phosphodiesterase 1 (TDP1): qHTS in cells in absence of CPT; DT40 Tdp1-/- hTDP1 cells, no CPT, ATP luminescence, 48 h; Potency, µM (titrated, usually from 46.2 µM), inactives show top-dose activity change, negative = growth inhibition, most hits filed as inhibitors; 15% of 420,000 active; AID 686978, 2013; also: potency is read from the fitted curve at half-maximal effect; % is scaled to controls: 0 for no effect and ±100 for the full control effect; nearly all actives have a fitted effect of over 55% in size
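Chicken DT40 Tdp1-/- cells complemented with human TDP1, screened without camptothecin (DMSO vehicle only), 400 cells/well. Compounds pin-transferred, cells incubated at 37 °C for at least 48 hr. Growth read as ATP-dependent luminescence (CellTiter-Glo, 30 min at RT).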
HepG2 viability: HepG2 cytotoxicity, counter-screen for TGF-b inhibitors | HepG2 CAGA-GFP viability, ATP luminescence, 18 h | Potency, µM (highest dose often 46.1 µM), for the others: top-dose activity change, negative = cytotoxicity, usual class: cytotoxic | 0.76% of 410,000 active; also: potency is read from the fitted curve at half-maximal effect
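HepG2 CAGA-GFP cells (1000/well, DMEM with 1% FBS) received compound, then TGF-beta at 500 pg/mL final, and were incubated 18 hours at 37 degrees C. Viability was read by CellTiter-Glo luminescence. Media-only wells were set as complete cell-killing and DMSO as no toxicity.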
TDP1 cell CPT: DT40-hTDP1 cell growth loss with CPT. chicken DT40 Tdp1-/-;hTDP1 cells + 20 nM CPT, ATP luminescence, 48 h. Potency, µM (highest dose often 46.2 µM), for inactives: at the top dose activity change, negative = growth inhibition, actives largely listed as inhibitors. 12% of 420,000 active. AID 686979; also: potency is read from the fitted curve at half-maximal effect; % is scaled to controls: 0 for no effect and ±100 for the full control effect; nearly all actives have a fitted effect of over 55% in size
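Chicken DT40 Tdp1-/- cells stably complemented with human TDP1 were seeded at 400 cells/well in medium containing 20 nM camptothecin, exposed to pin-transferred compounds, and grown at 37 °C for at least 48 hr. Viability was read as ATP luminescence.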
* marks the source's active call; other numbers are inactive results; [ ] = dose if it differs, or a comment. Unless noted, calls follow the shape of the dose curve; as a rule, active = well fitted curve in the direction sought with a large enough effect; inconclusive = small, poorly fitted or top-dose-only effect, or another doubt; inactive = no such curve, though single readings can be large; an effect the other way counts as inactive or inconclusive.

What do the screens show for `COc1ccc(SN=C2C(C)=CC(=O)C=C2C)cc1`?
TGFb SMAD3 inh: -5%; TDP1 block: -11%; IL-1B inflam inh: inconclusive; DT40 TDP1 no CPT: 9.2µM*; HepG2 viability: -17%; TDP1 cell CPT: inconclusive

What do the screens show for `CCC1(c2ccc(O)cc2)NC(=O)N(C)C1=O` (configuration not stated)?
TDP1 block: 5%

How did CCOC(=O)c1ccc(NC(=O)CCS(=O)(=O)c2ccc(Br)s2)cc1 do in these assays?
TGFb SMAD3 inh: -3%; TDP1 block: 7%; IL-1B inflam inh: 19; DT40 TDP1 no CPT: 18µM*; HepG2 viability: -8%; TDP1 cell CPT: inconclusive

How did Cc1cc(NC(=O)/C=C/c2ccccc2Cl)n(-c2nc3ccccc3[nH]2)n1 do in these assays?
TGFb SMAD3 inh: 0%; TDP1 block: 8%; IL-1B inflam inh: -6; DT40 TDP1 no CPT: 10µM*; HepG2 viability: -7%; TDP1 cell CPT: inconclusive

Results for Cc1nc2ccc(NS(=O)(=O)c3c(F)cccc3F)cc2s1 ?
TGFb SMAD3 inh: -6%; TDP1 block: 1%; IL-1B inflam inh: 6; DT40 TDP1 no CPT: 16µM*; HepG2 viability: 10%; TDP1 cell CPT: 16µM*

How did Cc1csc2nc(-c3ccc(NS(=O)(=O)c4cccc(F)c4)cc3)cn12 do in these assays?
TGFb SMAD3 inh: -22%; TDP1 block: 5%; DT40 TDP1 no CPT: 16µM*; HepG2 viability: -16%; TDP1 cell CPT: inconclusive

Results for Cc1ccc(NC(=O)C[n+]2cc(-c3ccccc3)n3c2CCC3)cc1 ?
TGFb SMAD3 inh: 9%; TDP1 block: 6%; IL-1B inflam inh: 0; DT40 TDP1 no CPT: inconclusive; HepG2 viability: 2%; TDP1 cell CPT: -1%

What do the screens show for `Cc1c(C(=O)N(Cc2ccc(N(C)C)cc2)CC2CCCO2)oc2ccc(Cl)cc12` (configuration not stated)?
TGFb SMAD3 inh: inconclusive; TDP1 block: 12%; DT40 TDP1 no CPT: 21µM*; HepG2 viability: -22%; TDP1 cell CPT: 16µM*

How did CC(C)c1cc(C(F)(F)F)nc(NNc2nc(C(C)C)cc(C(F)(F)F)n2)n1 do in these assays?
TGFb SMAD3 inh: -31%; IL-1B inflam inh: -21; DT40 TDP1 no CPT: inconclusive; HepG2 viability: -66%; TDP1 cell CPT: -24%

What do the screens show for `O=C(N/N=C/c1ccnc2ccccc12)c1ccccc1O`?
TGFb SMAD3 inh: inconclusive; IL-1B inflam inh: -20; DT40 TDP1 no CPT: 12µM*; HepG2 viability: 4%; TDP1 cell CPT: 3.3µM*

Results for COc1cc(C2c3cc4c(cc3OC(NNC(N)=S)C2C)OCO4)cc(OC)c1OC (configuration not stated) ?
TGFb SMAD3 inh: inconclusive; IL-1B inflam inh: inconclusive; DT40 TDP1 no CPT: 0.92µM*; HepG2 viability: -23%; TDP1 cell CPT: 1.3µM*

Results for CCC1(C2CCN(C(=O)c3ccc4ccccc4c3)CC2)NC(=O)N(CCc2scnc2C)C1=O (configuration not stated) ?
DT40 TDP1 no CPT: -20%; TDP1 cell CPT: -4%[9.04 µM]

How did COc1ccc(-c2cc3c(=O)n(CC(=O)NCCCN4CCN(Cc5ccccc5)CC4)ncn3n2)cc1 do in these assays?
TGFb SMAD3 inh: 2%; TDP1 block: 6%; IL-1B inflam inh: 16; DT40 TDP1 no CPT: 5.2µM*; HepG2 viability: 9%; TDP1 cell CPT: 9.2µM*

Results for Cc1ccc(-n2c(=O)c3ccc(C(=O)NCc4ccco4)cc3n(CC(=O)Nc3ccccc3C(F)(F)F)c2=O)cc1 ?
TGFb SMAD3 inh: -22%; TDP1 block: 0%[12.3 µM]; DT40 TDP1 no CPT: 1%; HepG2 viability: -1%; TDP1 cell CPT: -1%

What do the screens show for `NS(=O)(=O)c1cccc(NC(=O)COC(=O)CCc2ccccc2)c1`?
TGFb SMAD3 inh: 14%; TDP1 block: 2%[0.0935 µM]; IL-1B inflam inh: 6; DT40 TDP1 no CPT: -5%; HepG2 viability: 2%; TDP1 cell CPT: 3%

How did CCC(C)c1ccccc1N=Cc1ccc2c(c1)OCO2 (configuration not stated) do in these assays?
TGFb SMAD3 inh: 3%; TDP1 block: 4%[0.0935 µM]; IL-1B inflam inh: -3; DT40 TDP1 no CPT: inconclusive; HepG2 viability: -1%; TDP1 cell CPT: inconclusive

Results for Cc1ccc(Cc2c(C)nc3nc(SCC(=O)NCCCN4CCCC4)nn3c2C)cc1 ?
TGFb SMAD3 inh: -1%; IL-1B inflam inh: -13; DT40 TDP1 no CPT: -18%; HepG2 viability: 7%; TDP1 cell CPT: 6%

What do the screens show for `CN(C)c1ccc(N=Cc2ccncc2)cc1`?
TGFb SMAD3 inh: -29%; DT40 TDP1 no CPT: 5.6µM*; HepG2 viability: -34%; TDP1 cell CPT: 6.3µM*

How did O=C(COC(=O)c1cc(Br)ccc1O)NC12CC3CC(CC(C3)C1)C2 do in these assays?
TGFb SMAD3 inh: 9%; TDP1 block: 1%; IL-1B inflam inh: 7; DT40 TDP1 no CPT: -1%; HepG2 viability: 2%; TDP1 cell CPT: -4%

Results for Cc1ccccc1-c1nnc(SCC(=O)N(C)C2CCCCC2)o1 ?
TDP1 block: 1%; DT40 TDP1 no CPT: -25%; HepG2 viability: -7%; TDP1 cell CPT: inconclusive

What do the screens show for `Cc1cc(C=O)c(C)c2c1[nH]c1ccccc12`?
TGFb SMAD3 inh: inconclusive; IL-1B inflam inh: -57*; DT40 TDP1 no CPT: 21µM*; HepG2 viability: -23%; TDP1 cell CPT: inconclusive

What do the screens show for `Cc1ccc(C(C(=O)NC2CCCCC2)N(C(=O)c2csnn2)c2ccccc2F)o1` (configuration not stated)?
TGFb SMAD3 inh: 5%; TDP1 block: 8%; IL-1B inflam inh: -12; DT40 TDP1 no CPT: inconclusive; HepG2 viability: 15%; TDP1 cell CPT: -18%

How did COc1ccc(C2Nc3ccccc3C(=O)N2Cc2cccc(C(F)(F)F)c2)cc1COc1ccc(NC(C)=O)cc1 (configuration not stated) do in these assays?
TDP1 block: 2%
